Measured values from PubChem BioAssay AID2314 (National Center for Advancing Translational Sciences (NCATS), 2010).
About 37,000 (12%) of roughly 300,000 compounds were called active. The entries come from a sample that favours actives as a whole. Values without a mark were called inactive. Cut-off read from the data, not from the text of the source: active = max response mostly above about 13% (no sharp cut-off); inactive = mostly below about 14%.

assay: Cycloheximide Counterscreen for Small Molecule Inhibitors of Shiga Toxin; details: cell reporter, cycloheximide protein synthesis inhibition counterscreen; hits give high values; note: read at 38.3 µM for the half of the compounds with a filed dose; 0% is about no effect

Structure (SMILES)	max response
CC(C)CC(=O)N1CCN(Cc2cccc(Cl)c2)CC1	-0.27%
CCc1ccc(OCC2c3cc(OC)c(OC)cc3CCN2C(C)=O)cc1 (centres undefined)	-2.66%
COc1cc(Cl)c(C)cc1NC(=O)[C@@H]1CCCN1C(=O)c1cccs1	-0.643%
CC(=O)Nc1ccc(CC#N)cc1	-2.61%
CC(C)=NN1C(=O)c2ccccc2NC1(C)C	37.9% (active)
CCn1c(=O)c(=O)[nH]c2c(=O)oc3ccc(S(=O)(=O)Nc4ccc(OC)cc4)cc3c21	-4.34%
Cc1cc(-c2cccs2)nc(-n2cccc2)n1	16.4%
CC(C)(C)N(Cc1ccccc1)C(=O)c1ccncc1	-0.936%
Cc1ccc(NS(=O)(=O)c2ccc(-c3ccc(=O)[nH]n3)o2)c(C)c1	-1.58%
CC(C)C(NC(=O)c1ccc(Cl)cc1)C(=O)O (centres undefined)	-2.96%
CCn1c(=O)n(CC)c2cc(N3CCCC3)c(NC(=O)c3ccccc3Br)cc21	-1.85%
O=C1CCN(C(=S)NCCc2ccccc2)CC1	16%
CCn1cc(CN2CCN(CC(C)(C)C)C(CCO)C2)c2ccccc21 (centres undefined)	-2.82%
Cc1ccc(C(=O)Nc2nnc(C3=COCCO3)o2)cc1C	14.8% (active)
COC(=O)c1ccc(Sc2ccc(F)cc2)c(N)c1	24.1% (active)
COc1ccc(Cc2nnc(SCC(=O)Nc3ccc(C)c(C)c3)o2)cc1OC	-0.716%
CC(C)CC(=O)NC(=S)NCc1ccccc1	3.76%
COc1ccc(NC(=O)C2=CC(c3ccc(OC)c(OC)c3)=NS(=O)(=O)N2C)cc1	-6.05%
O=C(NCC(=O)N1CCN(c2ccccc2F)CC1)c1cccs1	23.4% (active)
Cc1cccc(CSc2ccc(-c3cccs3)nn2)c1	35% (active)

Structure (SMILES)	max response
Cc1ccc(S(=O)(=O)NCc2ccc(C(=O)NC3CCC(C)CC3)cc2)cc1 (centres undefined)	-10.9%
CS(=O)(=O)c1ccc2nnn(OCC(=O)Nc3cccc(C#N)c3)c2c1	-3.01%
CCc1cccc(NC(=O)CCC(=O)O)c1	-2.1%
COc1ccc(C(=O)NC2=NCCS2)c(OC)c1	32.6% (active)
O=[N+]([O-])c1cc(Cl)cc(/C=N/NC(=S)Nc2cc(S(=O)(=O)N3CCOCC3)ccc2Cl)c1O	6.73%
Cc1ccc(C(=O)NCC(=O)OCC(=O)NC2CCCCCCC2)cc1	-2.63%
CCCCOc1ccc(C(=O)NCc2ccncc2)cc1	4.92%
COc1cccc(C2SCC(=O)N2c2cccc(C)c2)c1OC (centres undefined)	-0.463%
CCn1c(=O)c2cc(C(=O)Nc3cccc(C(C)=O)c3)sc2c2ccccc21	-2.44%
CC(=O)c1ccc(N2CCN(S(=O)(=O)c3ccc4c(c3)CC(=O)N4C)CC2)cc1	11.5%
O=S(=O)(NCC1CC1)c1ccc(F)c(Cl)c1	0.9%
CCOc1ccccc1NC(=O)COc1ccc(S(=O)(=O)N2CCCC2)cc1	-2.13%
COc1cccc(NCCC(=O)c2cccc([N+](=O)[O-])c2)c1	34.7% (active)
COCCN1C(=O)C(=O)/C(=C(/O)c2ccc(S(=O)(=O)N3CCOCC3)cc2)C1c1ccc(O)c(OC)c1 (centres undefined)	-5.59%
OCCC1CN(Cc2ccc(Oc3ncccn3)cc2)CCN1CCc1ccccc1 (centres undefined)	14.5% (active)
O=C(NC(=S)NC1CCCCC1)c1ccc(Cl)cc1	-1.68%
Cc1cccc(OCC(=O)NC2CC(C)(C)NC(C)(C)C2)c1	-1.93%
O=C(Nc1ccc(F)c([N+](=O)[O-])c1)C1CC(=O)N(Cc2ccccc2)C1 (centres undefined)	-3.3%
COc1ccc(C2C(C#N)=C(N)Oc3cc(N)ccc32)cc1OC (centres undefined)	11.4%
CN1c2ccc([N+](=O)[O-])cc2C(C)(C)C12C=Cc1cc(C(=O)O)ccc1O2 (centres undefined)	-2.71%

Structure (SMILES)	max response
S=C(Nc1cccc(Cl)c1)Nc1ccc2c(c1)OCCO2	42.2% (active)
CCOC(CNC(=O)C(=O)NCC(c1ccco1)N1CCN(c2ccc(OC)cc2)CC1)OCC (centres undefined)	-5.43%
CCCCOP(=O)(c1ccc(N(C)C)cc1)C(O)c1cc(OC)ccc1OC (centres undefined)	-3.9%
CCOc1cc(NC(=O)c2ccccc2C(=O)O)c(OCC)cc1NC(=O)c1ccccc1F	-0.886%
CCOC(=O)C(C(=O)OCC)C(C#N)c1ccccc1 (centres undefined)	-1.71%
COc1ccc(C2C=C(c3ccc(Br)cc3)Nc3nc(NS(C)(=O)=O)nn32)cc1 (centres undefined)	-3.16%
CC(C)CN(C(=O)c1cccc(S(=O)(=O)N2CCCCC2)c1)C1CCS(=O)(=O)C1 (centres undefined)	-3.21%
CCOc1ccc(OCc2cccc(C(=O)N(CC)CC)c2)cc1	47.9% (active)
Cc1cc(Cl)ccc1OCCCC(=O)Nc1cccc(-n2cnnn2)c1	1.51%
O=C(Nc1ccncc1)c1ccc(Cl)c([N+](=O)[O-])c1	-2.17%
Cc1nnc(OCC(=O)NCCC2=CCCCC2)c2ccccc12	-1.88%
CCC(C)(C)c1ccc(OCC(=O)N(C)C)c(C(C)(C)CC)c1	-3.16%
CC(C)COC(=O)n1c(=O)oc2ccc(S(=O)(=O)N3CCCCC3)cc21	-3.35%
C=CCN1C2CCCC1CC(NC(=S)Nc1cccc(OC)c1)C2 (centres undefined)	-2.67%
Cc1ccccc1NC(=O)NCC1CCN(Cc2cccc(Cl)c2)CC1	-4.17%
CCc1ccccc1NC(=O)[C@@H]1CCC(=O)N1C1OC(=O)c2c1ccc(OC)c2OC (some centres undefined)	-2.07%
O=C(CSc1nnnn1C1CCCC1)N1CCCCC1	27% (active)
CC(=O)Nc1ccc(Nc2ncnc3c2nnn3Cc2ccccc2Cl)cc1	-1.15%
CCC(C(=O)NC1CCCC1)N(C(=O)Cn1nnc(-c2ccc(C)o2)n1)c1ccc(OC)c(OC)c1 (centres undefined)	-5.67%
